AddAB inh – less growth of phage-infected E. coli with AddAB | E. coli expressing H. pylori AddAB, absorbance growth | inhibition, % at 11.9 µM | actives 0.29% (n = 330,000) | AID 435030; in the data active = inhibition above about 12%
E coli growth-1 – E. coli growth inhibition; Escherichia coli growth, OD600, 23 h; active compounds read low; OD600 absorbance (test concentration not listed); actives 0.21% (n = 330,000);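 active = OD600 absorbance below the run mean of sample wells minus 3.6 SD, in any replicate, cut at about 0.56 in these data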
E coli growth-2 – bacterial growth inhibition, counter-screen for AddAB inhibitors. inhibition, % at 11.9 µM. E. coli V3065 growth, OD600 absorbance, 18 h. AID 449728. actives 0.27% (n = 330,000);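 active = inhibition above the campaign's mean inhibition across all tested compounds plus 3 SD, cut at about 9.9% in these data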;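 note: uninfected addAB+ strain grown without phage in ampicillin broth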
phage Ecoli inh – E. coli growth loss with phage present; growth absorbance; actives 0.26% (n = 360,000); inhibition, % at 11.9 µM; in the data active = inhibition above about 11%
Tat transport – inhibitors of E. coli Tat protein transport; E. coli MC4100 TorA-mCherry Tat export, fluorescence; inhibition, % at 10 µM; actives 0.036% (n = 340,000); AID 488895;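 active = mean replicate inhibition at least 50% and at least half of replicates individually reaching 50%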;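 note: exported cargo escapes ClpAP degradation while cytoplasmic cargo is degraded and loses fluorescence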
A number is an active result; i = inactive; nt = no result shown. An excerpt weighted towards active compounds, which were near 0.5% of everything screened.

SMILES | AddAB inh | E coli growth-1 | E coli growth-2 | phage Ecoli inh | Tat transport
CN(C)c1ccc(O)c2c1CC1CC3C(N(C)C)C(=O)C(C(N)=O)=C(O)[C@]3(O)C(=O)C1=C2O (stereo partly drawn) | nt | 0.071 | nt | nt | nt
C=C1c2cccc(O)c2C(=O)C2C(=O)[C@]3(O)C(=O)C(C(N)=O)C(=O)C(N(C)C)C3C(O)C12 (stereo partly drawn) | nt | 0.067 | nt | nt | nt
COCCn1c(SCC(=O)NCc2ccc3c(c2)OCO3)nnc1-c1c[nH]c2ccccc12 | i | i | i | 93 | i
COC(=O)c1ccc(NC(=O)Nc2ccccc2F)cc1 | i | i | i | i | i
CS(=O)(=O)c1ccc(C(O)C(CO)NC(=O)C(Cl)Cl)cc1 (stereo not drawn) | nt | 0.38 | nt | nt | nt
C/C(=N\Nc1ncnc2sc(C)c(C)c12)c1ccccn1 | i | nt | 14 | i | i
O=C(C1=C[C@H](c2ccccc2)C[C@H](OCc2ccc(CO)cc2)O1)N1CCOCC1 | i | 0.65 | i | i | i
Cc1c(-n2c(SCC(C)C)nc3ccccc3c2=O)c(=O)n(-c2ccccc2)n1C | i | 0.391 | i | i | i
CCc1cccc2c(C(=O)COC(=O)c3ccccc3)c[nH]c12 | i | 0.09 | i | i | i
CCCCCCCNC(=O)C1(CC2CC(c3cccc(Br)c3)=NO2)CCNCC1 (stereo not drawn) | i | 0.048 | i | i | i
COCC1=C(C(=O)OC(C)OC(=O)OC(C)C)N2C(=O)[C@@H](NC(=O)/C(=N\OC)c3csc(N)n3)[C@H]2SC1 (stereo partly drawn) | i | nt | i | i | i
COC(=O)[C@@]1(Cc2ccc(F)cc2)C2c3cc(C(=O)N4CCCC4)n(CCc4c[nH]c5ccc(OC)cc45)c3CC2CN1C(=O)c1ccccc1 (stereo partly drawn) | nt | i | nt | nt | nt
CC[C@H]1OC(=O)[C@H](C)[C@@H](O[C@H]2C[C@@](C)(OC)[C@@H](O)[C@H](C)O2)[C@H](C)[C@@H](O[C@@H]2O[C@H](C)C[C@H](N(C)C)[C@H]2O)[C@](C)(O)C[C@@H](C)C(=NOCOCCOC)[C@H](C)[C@@H](O)[C@]1(C)O | i | nt | 11 | i | i
O=C1c2ccccc2NC(c2ccc(-c3cccs3)o2)N1O (stereo not drawn) | i | i | i | i | i
Cc1cc(C=NNC(=O)c2cccnc2)c(C)n1CC(C)C | nt | i | nt | nt | nt
COc1ccc(-c2[nH]ncc2C=NNC(=O)c2cccs2)cc1OC | nt | i | nt | nt | nt
Oc1c(Br)cc(C=NNc2ccc(Cl)nn2)cc1Br | nt | i | nt | nt | nt
CC(=O)OCC1=C(C(=O)O)N2C(=O)C(NC(=O)c3ccc(F)cc3)C2SC1 (stereo not drawn) | i | i | i | i | i
Cc1cc(C)c(S(=O)(=O)NN=Cc2ccc([N+](=O)[O-])o2)c(C)c1 | nt | 0.51 | nt | nt | nt
Cc1onc(-c2ccccc2)c1C(=O)NN=Cc1cc2c(cc1Cl)OCO2 | nt | i | nt | nt | nt
O=[N+]([O-])c1ccc(C=NNS(=O)(=O)c2ccc(F)cc2)o1 | nt | 0.44 | nt | nt | nt
Cc1cc(Nc2ccccc2)nc(NCc2ccccc2)n1 | i | i | i | i | i
O=[N+]([O-])c1ccc(C=Nn2c(CO)nc3ccccc32)s1 | nt | i | nt | nt | nt
CCC1OC(=O)C(C)C(OC2C[C@@](C)(OC)C(O)C(C)O2)C(C)C(OC2OC(C)CC(N(C)C)C2O)[C@](C)(OC)CC(C)C(=O)C(C)C(O)[C@]1(C)O (stereo partly drawn) | nt | 0.39 | nt | nt | nt
CCOC(=O)Cc1csc(NC(=O)C2CCCN(S(=O)(=O)c3cnc[nH]3)C2)n1 (stereo not drawn) | 24 | i | 14 | i | i
SMILES | AddAB inh | E coli growth-1 | E coli growth-2 | phage Ecoli inh | Tat transport
CCNC(=O)ON=C(C)c1sc(-c2ccc(Cl)cc2)nc1C | nt | i | nt | nt | nt
CCC(=O)NC(C)c1cc(Cl)c2cccnc2c1O (stereo not drawn) | i | i | i | i | i
CCC[C@@H](CN1CCC[C@H]1CN1C(N)=NC[C@H]1CC(C)C)N1C[C@@H]([C@H](C)CC)N(CCCC2CCCC2)C1=N | i | 0.43 | i | i | i
Cc1ccc2nc(C)c(C(=O)NN=Cc3ccc(C(=O)O)cc3)cc2c1 | nt | i | nt | nt | nt
Cc1c(Cl)cccc1NC(=S)N1CCN(c2ncccn2)CC1 | i | i | i | i | i
CCCCCCCCCCCCCCCC[N+](C)(C)CCN(Cc1ccc(OC)cc1)c1ncccn1 | i | nt | i | nt | 53.6
CCCC(CN1CCCC1CN1C(N)=NCC1Cc1ccccc1)N1CC(Cc2ccccc2)N(CCCC2CCCC2)C1=N (stereo not drawn) | nt | 0.34 | nt | nt | nt
S=C(NCc1ccccc1)Nc1ccc(Cl)cc1 | i | i | i | i | i
COc1ccc(CSCC(=O)NN=Cc2ccccc2OCc2ccccc2)cc1 | nt | i | nt | nt | nt
Cc1nc2c(Br)cc(Br)cc2cc1O | i | 0.559 | i | i | i
CN(C)CCCNc1cc(C(C)(C)C)nc2c(-c3ccc(Cl)cc3)cnn12 | i | 0.273 | i | i | i
Cc1cc(C(=O)NN=Cc2ccc([N+](=O)[O-])s2)n[nH]1 | nt | 0.46 | nt | nt | nt

Compound activity: PubChem BioAssay, several laboratories
